Source: PubChem BioAssay

Molecular target: Alpha-bungarotoxin (Bungarus multicinctus) (UniProt P60615)
Experiment: compounds binding labelled alpha-BTX control protein – biochemical, small-molecule microarray, Alexa647 label, 635/667 nm fluorescence, artefact control for SMM control protein annotation, profiling panel (AID 1117)
Conditions: alpha-BTX-A647 binding fluorescence, higher = more signal

Alpha-bungarotoxin (Bungarus multicinctus), sequence (P60615 whole entry, looked up): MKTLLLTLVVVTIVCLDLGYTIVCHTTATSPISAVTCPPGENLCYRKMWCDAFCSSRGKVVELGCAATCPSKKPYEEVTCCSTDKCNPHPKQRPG

| Structure (SMILES) | composite z-score |
| --- | --- |
| CCCN1C(=O)[C@]2(Cc3ccccc3)N=C(c3ccc(OCCCO)cc3)O[C@@H]2c2ccccc21 | 1.33 |
| C[C@H]1C2=C3C(CC[C@H]4C(OCc5ccc(F)cc5C(F)(F)F)OC[C@](C)([C@@H]34)N(C(=O)OC(C)(C)C)C2)C2COC(=O)OCC21 (stereo not given in full) | 0.771 |
| O=C1c2ccccc2[C@](Cc2ccccc2I)(C(=O)NCCN2CCOCC2)[C@H](c2ccc(CO)cc2)N1Cc1ccccc1 | 1.64 |
| COC(=O)[C@@]1(Cc2ccc(OC)cc2)[C@H]2c3cc(C(=O)N(C)C)n(Cc4nc5ccccc5[nH]4)c3C[C@H]2CN1C(=O)c1ccccc1 | 1.26 |
| C[C@]1(C(=O)NC2CC2)c2ccccc2C(=O)N(Cc2ccc(OC(F)(F)F)cc2)[C@H]1c1ccc(CO)cc1 | 0.585 |
| CN(C)CCCNC(=O)[C@@H]1c2ccccc2C(=O)N(CC23CC4CC(CC(C4)C2)C3)[C@H]1c1ccc(CO)cc1 | 1.65 |
| CC1CC/C=C\[C@H]2OC34C=CCN(C(C)C)C(=O)[C@H]3N(CCCCCO)C(=O)[C@@H]4C2C(=O)O1 (stereo not given in full) | -1.36 |
| C=CCOC(=O)[C@H]1[C@@H]2C(=O)O[C@@H](c3ccccc3)[C@@H](c3ccccc3)N2[C@@H](c2ccc(OCCOC(=O)[C@H]3C[C@H]4C(=O)N[C@@H](Cc5ccccc5)C(=O)N4[C@H]3c3cccc(OCCO)c3)cc2)[C@]12C(=O)Nc1ccc(I)cc12 | 1.35 |
| CC(C)CN1C(=O)[C@@]2(c3ccc([N+](=O)[O-])cc3)CC(=O)N(CC34CC5CC(CC(C5)C3)C4)[C@@H]2c2ccc(CO)cc21 | 0.578 |
| C=C(CCCC)/C(=C/C[C@@H](OC(C)=O)c1ccc(CO)o1)c1cc(C(=O)OC)ccc1OC | 1.28 |
| COC(=O)C1(Cc2ccccc2)C=C2C(=C(C(C)C)C(=O)C2C)CN1 (stereo not given) | -0.473 |
| COc1ccc([Si](C)(C)[C@@H]2[C@@H](CCO)O[C@]3(C(=O)N(Cc4cccc(N5C(=O)c6cccc7cccc5c67)c4)c4ccccc43)[C@H]2C)cc1 | 0.578 |
| C=CCC(OC(C)=O)[C@@H]1[C@@H](N(Cc2cc3ccccc3o2)C(=O)Cc2ccc(F)cc2)c2cc(OCCCO)ccc2N1C(=O)c1ccc2ccccc2n1 (stereo not given in full) | 0.222 |
| C=CCOC(=O)[C@@H]1[C@H]2C(=O)O[C@H](c3ccccc3)[C@H](c3ccccc3)N2[C@H](c2ccc(OCCOC(=O)[C@H]3C[C@H]4C(=O)N[C@@H](CCCC[N+](C)(C)C)C(=O)N4[C@H]3c3ccc(O)cc3)cc2)[C@@]12C(=O)Nc1ccc(I)cc12 | 1.89 |
| [N-]=[N+]=Nc1ccccc1[C@@H]1OC(c2ccc(OCCCO)cc2)=N[C@]1(CCS(=O)(=O)c1ccccc1)C(=O)NCCN1CCOCC1 | 0.737 |
